The full data set covers some 7,900 targets. This sample favours those with a hit. About 0.6% of all pairs of compound and target were hits.
Key:
Experiment in all cases: log2 fold change, soluble protein after heating vs DMSO (PISA); higher = thermal stabilisation; K562 cells, 10 uM, 30 min; active = over 0.2 and 3.5 SD of the protein, either way, in both replicates (recomputed)
[1] = compound: COC1=CC=C(C=C1)CN2C=CC3=C2C=C(C=C3)C(=O)NO
Outline: (§1)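 Aliquots of K562 cells (2×10^6 cells/mL) treated with 10 μM compound for 30 min were heated for 3 min over 48°C-58°C. After pooling and extraction in PBS with 0.5% NP-40 at 4°C, soluble protein from a 21,000xg, 90 min spin was quantified by TMTpro 16plex LC-MS/MS with channel sums equalised. Thermal stability is expressed against control samples, from duplicates, as a log2 fold change.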

filanesib = compound: CON(C)C(=O)N1N=C(c2cc(F)ccc2F)S[C@@]1(CCCN)c1ccccc1 [filanesib]
Outline: as §1

zotarolimus = compound: CO[C@H]1C[C@@H]2CC[C@@H](C)[C@@](O)(O2)C(=O)C(=O)N2CCCC[C@H]2C(=O)O[C@H]([C@H](C)C[C@@H]2CC[C@H](n3cnnn3)[C@H](OC)C2)CC(=O)[C@H](C)/C=C(\C)[C@@H](O)[C@@H](OC)C(=O)[C@H](C)C[C@H](C)/C=C/C=C/C=C/1C [zotarolimus]
Outline: as §1

idasanutlin = compound: COc1cc(C(=O)O)ccc1NC(=O)[C@@H]1N[C@@H](CC(C)(C)C)[C@](C#N)(c2ccc(Cl)cc2F)[C@H]1c1cccc(Cl)c1F [idasanutlin]
Outline: as §1

alisertib = compound: COc1cc(Nc2ncc3c(n2)-c2ccc(Cl)cc2C(c2c(F)cccc2OC)=NC3)ccc1C(=O)O [alisertib]
Outline: as §1

[2] = compound: COc1cc2nc(-c3cc(F)ccc3O)nc(N[C@@H]3CNC[C@H]3C(C)(C)O)c2cc1OC
Outline: as §1

gefitinib = compound: COc1cc2ncnc(Nc3ccc(F)c(Cl)c3)c2cc1OCCCN1CCOCC1 [gefitinib]
Outline: as §1

[3] = compound: COc1cccc2cc(-c3nc([C@H]4CC[C@H](C(=O)O)CC4)n4ncnc(N)c34)[nH]c12
Outline: as §1

lapatinib = compound: CS(=O)(=O)CCNCc1ccc(-c2ccc3ncnc(Nc4ccc(OCc5cccc(F)c5)c(Cl)c4)c3c2)o1 [lapatinib]
Outline: as §1

pictilisib = compound: CS(=O)(=O)N1CCN(Cc2cc3nc(-c4cccc5[nH]ncc45)nc(N4CCOCC4)c3s2)CC1 [pictilisib]
Outline: as §1

[4] = compound: CS(=O)(=O)c1ccc(-c2cnc(N)c(C(=O)Nc3ccccc3)n2)cc1
Outline: as §1

crizotinib = compound: C[C@@H](Oc1cc(-c2cnn(C3CCNCC3)c2)cnc1N)c1c(Cl)ccc(F)c1Cl [crizotinib]
Outline: as §1

[5] = compound: C[C@@H]1COCCN1C2=NC(=NC(=C2)C3(CC3)S(=O)(=O)C)C4=C5C=CNC5=CC=C4
Outline: as §1

[6] = compound: C[C@H](C1=CC=C(C=C1)C(=O)NC2=C3C=CNC3=NC=C2)N
Outline: as §1

duvelisib = compound: C[C@H](Nc1ncnc2nc[nH]c12)c1cc2cccc(Cl)c2c(=O)n1-c1ccccc1 [duvelisib]
Outline: as §1

gandotinib = compound: Cc1cc(Nc2cc(CN3CCOCC3)c3nc(C)c(Cc4ccc(Cl)cc4F)n3n2)n[nH]1 [gandotinib]
Outline: as §1

tozasertib = compound: Cc1cc(Nc2cc(N3CCN(C)CC3)nc(Sc3ccc(NC(=O)C4CC4)cc3)n2)n[nH]1 [tozasertib]
Outline: as §1

[7] = compound: Cc1cc(SCc2sc(-c3ccc(C(F)(F)F)cc3)nc2C)ccc1OCC(=O)O
Outline: as §1

doramapimod = compound: Cc1ccc(-n2nc(C(C)(C)C)cc2NC(=O)Nc2ccc(OCCN3CCOCC3)c3ccccc23)cc1 [doramapimod]
Outline: as §1

ispinesib = compound: Cc1ccc(C(=O)N(CCCN)[C@@H](c2nc3cc(Cl)ccc3c(=O)n2Cc2ccccc2)C(C)C)cc1 [ispinesib]
Outline: as §1

Measured: log2 fold change

KTN1 (UniProt Q86UP2)
inactive: [1] 0.023 | filanesib 0.146 | zotarolimus 0.034 | idasanutlin 0.004 | alisertib 0.032 | [2] -0.001 | gefitinib -0.08 | [3] -0.116 | lapatinib -0.038 | pictilisib -0.086 | [4] -0.016 | crizotinib -0.078 | [5] -0.028 | [6] 0.122 | duvelisib -0.027 | gandotinib -0.047 | tozasertib -0.007 | [7] 0.097 | doramapimod 0.094 | ispinesib -0.207

MIEF1 (UniProt L0R8F8)
inactive: [1] 0.104 | filanesib -0.072 | zotarolimus 0.023 | idasanutlin -0.063 | alisertib -0.084 | [2] -0.148 | gefitinib -0.005 | [3] 0 | lapatinib 0.135 | pictilisib 0.033 | [4] -0.023 | crizotinib 0.068 | [5] -0.067 | [6] -0.065 | duvelisib 0.151 | gandotinib -0.062 | tozasertib 0.023 | [7] -0.025 | doramapimod -0.04 | ispinesib -0.03

IPO9 (UniProt Q96P70)
inactive: [1] 0.014 | filanesib -0.005 | zotarolimus 0.052 | idasanutlin -0.089 | alisertib -0.016 | [2] -0.054 | gefitinib 0.088 | [3] 0.065 | lapatinib 0.011 | pictilisib 0.031 | [4] -0.04 | crizotinib -0.031 | [5] 0.051 | [6] -0.042 | duvelisib 0.007 | gandotinib -0.146 | tozasertib 0.143 | [7] 0.041 | doramapimod 0.008 | ispinesib 0.062

IRAK4 (UniProt Q9NWZ3)
Sequence of UniProt Q9NWZ3 (Q9NWZ3 whole entry, looked up): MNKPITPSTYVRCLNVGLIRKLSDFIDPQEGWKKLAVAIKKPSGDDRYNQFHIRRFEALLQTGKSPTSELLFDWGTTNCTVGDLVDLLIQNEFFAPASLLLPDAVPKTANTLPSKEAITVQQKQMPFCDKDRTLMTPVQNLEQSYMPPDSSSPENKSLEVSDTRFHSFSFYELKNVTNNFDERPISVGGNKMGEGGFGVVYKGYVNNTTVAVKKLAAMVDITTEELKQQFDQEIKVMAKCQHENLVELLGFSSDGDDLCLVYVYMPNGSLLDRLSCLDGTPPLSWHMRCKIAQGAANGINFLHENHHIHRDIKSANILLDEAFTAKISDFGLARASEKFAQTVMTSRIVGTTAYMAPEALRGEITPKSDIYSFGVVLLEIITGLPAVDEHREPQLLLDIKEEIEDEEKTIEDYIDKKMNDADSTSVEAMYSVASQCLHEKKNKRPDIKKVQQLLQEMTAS
inactive: [1] 0.012 | filanesib -0.028 | zotarolimus 0.01 | idasanutlin 0.004 | alisertib -0.059 | [2] 0.104 | gefitinib 0.109 | [3] 0.007 | lapatinib -0.004 | pictilisib -0.099 | [4] 0.034 | crizotinib -0.025 | [5] 0.003 | [6] 0.046 | duvelisib -0.01 | gandotinib -0.107 | tozasertib 0.061 | [7] 0.104 | doramapimod -0.047 | ispinesib -0.05

MFN2 (UniProt O95140)
Sequence of UniProt O95140 (O95140 whole entry, looked up): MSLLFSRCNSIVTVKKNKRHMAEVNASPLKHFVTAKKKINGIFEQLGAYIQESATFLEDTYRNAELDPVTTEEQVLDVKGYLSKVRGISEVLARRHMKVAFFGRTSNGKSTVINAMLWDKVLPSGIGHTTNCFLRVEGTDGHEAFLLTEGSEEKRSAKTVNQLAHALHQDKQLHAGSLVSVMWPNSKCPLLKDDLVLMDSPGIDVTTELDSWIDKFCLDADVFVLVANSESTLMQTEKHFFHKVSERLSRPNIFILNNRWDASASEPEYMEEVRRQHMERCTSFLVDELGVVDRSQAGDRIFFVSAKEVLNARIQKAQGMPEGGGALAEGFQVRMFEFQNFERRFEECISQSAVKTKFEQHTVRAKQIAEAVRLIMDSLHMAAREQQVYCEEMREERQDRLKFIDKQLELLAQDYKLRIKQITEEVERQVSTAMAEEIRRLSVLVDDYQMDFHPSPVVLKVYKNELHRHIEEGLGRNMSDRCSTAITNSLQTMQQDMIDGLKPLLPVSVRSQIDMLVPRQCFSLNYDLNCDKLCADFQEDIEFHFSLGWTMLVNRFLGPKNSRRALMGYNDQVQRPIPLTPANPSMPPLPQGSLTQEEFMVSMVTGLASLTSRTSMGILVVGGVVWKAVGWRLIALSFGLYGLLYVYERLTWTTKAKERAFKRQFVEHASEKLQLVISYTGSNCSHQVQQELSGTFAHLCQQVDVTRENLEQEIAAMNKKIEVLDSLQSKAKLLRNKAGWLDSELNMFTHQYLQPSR
active: [2] -0.438
inactive: [1] 0.04 | filanesib -0.112 | zotarolimus 0.016 | idasanutlin 0 | alisertib -0.043 | gefitinib 0.01 | [3] -0.006 | lapatinib 0.027 | pictilisib -0.058 | [4] 0.028 | crizotinib -0.109 | [5] 0 | [6] 0.022 | duvelisib -0.048 | gandotinib 0.028 | tozasertib -0.013 | [7] 0.041 | doramapimod 0.039 | ispinesib -0.208

KDM3B (UniProt Q7LBC6)
inactive: [1] 0.01 | filanesib 0.001 | zotarolimus 0.033 | idasanutlin -0.026 | alisertib 0.021 | [2] 0.065 | gefitinib 0.008 | [3] -0.029 | lapatinib -0.014 | pictilisib 0.012 | [4] 0.045 | crizotinib 0.001 | [5] 0.086 | [6] -0.044 | duvelisib 0.015 | gandotinib -0.045 | tozasertib 0.06 | [7] 0.012 | doramapimod -0.077 | ispinesib 0.015

KEAP1 (UniProt Q14145)
Sequence of UniProt Q14145 (Q14145 whole entry, looked up): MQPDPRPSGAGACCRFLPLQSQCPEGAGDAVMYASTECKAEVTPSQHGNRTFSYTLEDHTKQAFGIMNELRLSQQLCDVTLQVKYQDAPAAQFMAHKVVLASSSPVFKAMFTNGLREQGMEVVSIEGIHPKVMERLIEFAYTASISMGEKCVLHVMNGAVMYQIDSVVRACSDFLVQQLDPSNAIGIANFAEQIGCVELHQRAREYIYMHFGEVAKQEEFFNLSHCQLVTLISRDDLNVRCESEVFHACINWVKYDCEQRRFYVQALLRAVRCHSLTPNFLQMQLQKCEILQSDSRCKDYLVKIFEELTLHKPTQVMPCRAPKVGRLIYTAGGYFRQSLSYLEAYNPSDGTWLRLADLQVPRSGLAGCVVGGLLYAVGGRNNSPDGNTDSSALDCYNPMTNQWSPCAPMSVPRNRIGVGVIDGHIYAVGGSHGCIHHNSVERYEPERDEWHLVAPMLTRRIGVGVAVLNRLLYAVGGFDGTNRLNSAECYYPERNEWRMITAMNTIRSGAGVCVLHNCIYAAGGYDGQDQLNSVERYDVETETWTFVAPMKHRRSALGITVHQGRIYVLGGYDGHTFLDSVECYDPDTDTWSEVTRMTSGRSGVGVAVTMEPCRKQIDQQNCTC
inactive: [1] 0.005 | filanesib 0.028 | zotarolimus 0.036 | idasanutlin -0.019 | alisertib -0.018 | [2] 0.005 | gefitinib 0.03 | [3] -0.066 | lapatinib 0.007 | pictilisib -0.02 | [4] 0.011 | crizotinib -0.077 | [5] -0.095 | [6] 0.111 | duvelisib 0.008 | gandotinib -0.176 | tozasertib 0.077 | [7] 0.049 | doramapimod 0.089 | ispinesib -0.102

MCU (UniProt Q8NE86)
Sequence of UniProt Q8NE86 (Q8NE86 whole entry, looked up): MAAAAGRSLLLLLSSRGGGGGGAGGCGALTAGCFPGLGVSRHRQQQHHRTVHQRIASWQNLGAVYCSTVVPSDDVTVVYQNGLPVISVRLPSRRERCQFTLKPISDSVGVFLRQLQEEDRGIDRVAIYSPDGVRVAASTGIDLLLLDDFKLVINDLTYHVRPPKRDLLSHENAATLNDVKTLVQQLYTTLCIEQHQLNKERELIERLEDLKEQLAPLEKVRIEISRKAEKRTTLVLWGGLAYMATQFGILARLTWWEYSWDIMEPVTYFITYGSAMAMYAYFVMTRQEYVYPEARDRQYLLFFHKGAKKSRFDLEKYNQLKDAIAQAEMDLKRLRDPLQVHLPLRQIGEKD
inactive: [1] -0.056 | filanesib -0.152 | zotarolimus 0.164 | idasanutlin -0.091 | alisertib -0.053 | [2] -0.053 | gefitinib -0.049 | [3] 0.054 | lapatinib -0.099 | pictilisib 0.09 | [4] -0.013 | crizotinib -0.159 | [5] 0.015 | [6] 0.001 | duvelisib 0.061 | gandotinib -0.172 | tozasertib -0.012 | [7] 0.054 | doramapimod -0.013 | ispinesib -0.1

MAP4 (UniProt E7EVA0)
inactive: [1] -0.027 | filanesib 0.216 | zotarolimus -0.1 | idasanutlin 0.023 | alisertib -0.094 | [2] -0.134 | gefitinib 0.109 | [3] -0.024 | lapatinib 0.186 | pictilisib 0.019 | [4] 0.023 | crizotinib -0.02 | [5] -0.222 | [6] 0.231 | duvelisib -0.084 | gandotinib -0.001 | tozasertib 0.124 | [7] -0.017 | doramapimod 0.136 | ispinesib -0.134

MAP2K7 isoform 4 (UniProt O14733)
inactive: [1] -0.018 | filanesib -0.029 | zotarolimus -0.042 | idasanutlin -0.003 | alisertib -0.029 | [2] 0.019 | gefitinib -0.027 | [3] 0.048 | lapatinib -0.016 | pictilisib 0.137 | [4] 0.017 | crizotinib -0.112 | [5] 0.003 | [6] -0.003 | duvelisib 0.018 | gandotinib -0.055 | tozasertib -0.057 | [7] -0.038 | doramapimod 0 | ispinesib -0.051

METTL18 (UniProt O95568)
Sequence of UniProt O95568 (O95568 whole entry, looked up): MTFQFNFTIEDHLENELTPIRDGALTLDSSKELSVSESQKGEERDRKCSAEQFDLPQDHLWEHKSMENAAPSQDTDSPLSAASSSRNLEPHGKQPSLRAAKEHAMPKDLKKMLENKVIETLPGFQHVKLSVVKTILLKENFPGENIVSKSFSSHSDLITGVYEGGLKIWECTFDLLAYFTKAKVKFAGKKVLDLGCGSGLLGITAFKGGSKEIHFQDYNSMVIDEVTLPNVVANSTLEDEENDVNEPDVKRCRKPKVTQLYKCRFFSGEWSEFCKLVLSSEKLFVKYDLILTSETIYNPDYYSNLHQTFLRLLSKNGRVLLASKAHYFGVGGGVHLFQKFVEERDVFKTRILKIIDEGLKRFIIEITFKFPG
active: [1] -0.364
inactive: filanesib 0.009 | zotarolimus 0.033 | idasanutlin -0.022 | alisertib 0.006 | [2] 0.075 | gefitinib -0.033 | [3] 0.057 | lapatinib 0.069 | pictilisib 0.026 | [4] 0.003 | crizotinib -0.043 | [5] 0.053 | [6] -0.012 | duvelisib 0.004 | gandotinib -0.045 | tozasertib -0.115 | [7] 0.012 | doramapimod -0.001 | ispinesib 0.004

ITIH4 (UniProt Q14624)
Sequence of UniProt Q14624 (Q14624 whole entry, looked up): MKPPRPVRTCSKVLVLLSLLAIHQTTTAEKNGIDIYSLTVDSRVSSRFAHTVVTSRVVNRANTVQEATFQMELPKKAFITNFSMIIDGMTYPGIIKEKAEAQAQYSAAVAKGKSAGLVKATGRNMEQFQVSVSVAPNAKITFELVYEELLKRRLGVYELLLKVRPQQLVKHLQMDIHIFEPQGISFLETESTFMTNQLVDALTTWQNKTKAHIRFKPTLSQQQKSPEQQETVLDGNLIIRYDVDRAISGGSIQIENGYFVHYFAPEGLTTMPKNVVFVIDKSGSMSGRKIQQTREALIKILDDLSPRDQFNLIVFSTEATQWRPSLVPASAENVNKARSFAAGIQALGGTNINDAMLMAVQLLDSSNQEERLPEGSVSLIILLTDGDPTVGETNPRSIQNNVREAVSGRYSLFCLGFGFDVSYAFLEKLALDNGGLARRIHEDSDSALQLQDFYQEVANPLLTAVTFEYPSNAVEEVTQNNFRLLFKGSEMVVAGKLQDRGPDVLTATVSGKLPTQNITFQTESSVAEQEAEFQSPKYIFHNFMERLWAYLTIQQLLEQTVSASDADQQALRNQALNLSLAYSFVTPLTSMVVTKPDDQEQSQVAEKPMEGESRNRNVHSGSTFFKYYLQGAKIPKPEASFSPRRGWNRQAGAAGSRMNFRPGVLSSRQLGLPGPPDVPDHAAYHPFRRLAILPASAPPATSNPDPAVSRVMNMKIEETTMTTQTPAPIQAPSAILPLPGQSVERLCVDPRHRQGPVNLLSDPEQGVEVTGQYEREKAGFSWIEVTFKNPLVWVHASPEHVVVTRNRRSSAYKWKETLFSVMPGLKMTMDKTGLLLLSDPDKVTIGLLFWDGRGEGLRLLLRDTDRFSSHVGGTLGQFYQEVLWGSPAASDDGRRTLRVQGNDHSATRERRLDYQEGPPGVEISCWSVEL
inactive: [1] 0.252 | filanesib -0.174 | idasanutlin 0.184 | alisertib -0.047 | [2] -0.146 | gefitinib -0.093 | [3] 0.277 | lapatinib -0.034 | pictilisib -0.241 | [4] -0.107 | crizotinib -0.102 | [5] 0.129 | [6] -0.005 | duvelisib 0.103 | gandotinib -0.387 | tozasertib -0.033 | [7] -0.031 | doramapimod -0.291 | ispinesib -0.402
active: zotarolimus -0.896

MAP4 (UniProt P27816)
Sequence of UniProt P27816 (P27816 whole entry, looked up): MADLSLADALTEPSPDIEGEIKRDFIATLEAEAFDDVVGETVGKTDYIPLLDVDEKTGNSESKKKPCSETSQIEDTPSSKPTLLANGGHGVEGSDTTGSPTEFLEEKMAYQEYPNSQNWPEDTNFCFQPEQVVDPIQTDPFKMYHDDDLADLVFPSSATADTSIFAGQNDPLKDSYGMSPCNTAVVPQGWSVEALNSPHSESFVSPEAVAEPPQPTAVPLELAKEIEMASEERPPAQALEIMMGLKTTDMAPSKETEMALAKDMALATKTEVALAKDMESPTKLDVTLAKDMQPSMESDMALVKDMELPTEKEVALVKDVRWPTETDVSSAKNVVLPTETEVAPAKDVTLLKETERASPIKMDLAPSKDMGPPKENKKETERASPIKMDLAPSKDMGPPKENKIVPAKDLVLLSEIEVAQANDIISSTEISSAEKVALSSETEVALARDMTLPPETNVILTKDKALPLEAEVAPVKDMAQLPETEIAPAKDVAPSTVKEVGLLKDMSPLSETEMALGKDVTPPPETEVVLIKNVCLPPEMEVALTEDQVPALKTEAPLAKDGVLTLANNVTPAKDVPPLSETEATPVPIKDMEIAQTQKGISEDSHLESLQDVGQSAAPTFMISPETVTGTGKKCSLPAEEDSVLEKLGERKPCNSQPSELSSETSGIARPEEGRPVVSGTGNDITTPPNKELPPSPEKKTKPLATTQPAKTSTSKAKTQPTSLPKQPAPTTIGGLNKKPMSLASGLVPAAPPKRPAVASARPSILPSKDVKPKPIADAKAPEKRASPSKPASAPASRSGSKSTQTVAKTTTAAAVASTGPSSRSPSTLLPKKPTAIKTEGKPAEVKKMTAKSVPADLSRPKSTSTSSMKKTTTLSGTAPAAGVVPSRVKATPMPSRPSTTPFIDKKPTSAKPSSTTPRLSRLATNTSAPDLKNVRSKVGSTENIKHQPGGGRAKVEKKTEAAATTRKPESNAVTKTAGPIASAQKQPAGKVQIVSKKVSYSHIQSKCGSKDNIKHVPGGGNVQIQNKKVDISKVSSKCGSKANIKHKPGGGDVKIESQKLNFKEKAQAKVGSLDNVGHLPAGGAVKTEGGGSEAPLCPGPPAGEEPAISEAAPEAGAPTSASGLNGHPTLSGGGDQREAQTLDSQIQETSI
inactive: [1] -0.002 | filanesib 0.022 | zotarolimus -0.029 | idasanutlin 0.028 | alisertib -0.034 | [2] -0.027 | gefitinib -0.019 | [3] -0.003 | lapatinib -0.002 | pictilisib -0.078 | [4] -0.004 | crizotinib 0.012 | [5] -0.025 | [6] -0.035 | duvelisib -0.03 | gandotinib 0.006 | tozasertib -0.023 | [7] -0.051 | doramapimod 0.008 | ispinesib -0.014

MAPKAPK3 (UniProt Q16644)
inactive: [1] -0.146 | filanesib 0 | zotarolimus -0.034 | idasanutlin -0.088 | alisertib 0.018 | [2] 0.037 | gefitinib 0.27 | [3] 0.01 | lapatinib -0.065 | pictilisib 0.039 | [4] -0.033 | crizotinib -0.078 | [5] 0.048 | [6] 0.115 | duvelisib 0.015 | gandotinib -0.043 | tozasertib 0.014 | [7] -0.021 | doramapimod 0.314 | ispinesib -0.111

MAP2K1 (UniProt Q02750)
Sequence of UniProt Q02750 (Q02750 whole entry, looked up): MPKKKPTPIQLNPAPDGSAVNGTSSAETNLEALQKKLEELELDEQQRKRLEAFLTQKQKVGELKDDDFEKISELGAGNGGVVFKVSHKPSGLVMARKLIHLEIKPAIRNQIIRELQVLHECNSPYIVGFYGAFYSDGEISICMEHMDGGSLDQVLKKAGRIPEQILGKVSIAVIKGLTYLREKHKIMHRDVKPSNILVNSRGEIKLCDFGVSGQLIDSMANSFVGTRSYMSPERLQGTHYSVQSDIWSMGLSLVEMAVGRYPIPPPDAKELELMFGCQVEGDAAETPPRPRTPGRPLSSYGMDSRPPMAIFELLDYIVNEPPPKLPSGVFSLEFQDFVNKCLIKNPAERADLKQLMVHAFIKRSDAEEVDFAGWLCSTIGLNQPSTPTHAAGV
inactive: [1] 0.022 | filanesib -0.05 | zotarolimus -0.007 | idasanutlin -0.047 | alisertib -0.048 | [2] 0.02 | gefitinib -0.011 | [3] 0.029 | lapatinib -0.045 | pictilisib 0.04 | [4] 0.055 | crizotinib -0.019 | [5] 0.088 | [6] -0.092 | duvelisib 0.059 | gandotinib 0.005 | tozasertib -0.009 | [7] -0.038 | doramapimod -0.05 | ispinesib -0.009

MAPKAPK5 (UniProt Q8IW41)
inactive: [1] -0.011 | filanesib -0.133 | zotarolimus 0.009 | idasanutlin -0.017 | alisertib -0.084 | [2] 0.269 | gefitinib 0 | [3] -0.038 | lapatinib 0.078 | pictilisib 0.134 | [4] 0.012 | crizotinib -0.046 | [5] 0.027 | [6] 0.069 | duvelisib 0.056 | gandotinib 0.297 | tozasertib -0.042 | [7] -0.013 | doramapimod 0.141 | ispinesib -0.017
